LMP1 NFkB inh – inhibitors of Epstein-Barr LMP1-induced NF-kappaB reporter | LMP1-induced NF-kappaB luciferase reporter cells, luminescence | inhibition, % at 12.5 µM | hit rate 0.69% among 350,000; in the data active means inhibition above about 41%
esBAF inh – blocks esBAF chromatin remodeling in mouse ES cells; reporter increase, % at 12.5 µM; Bmi1-luciferase knock-in reporter, 24 h; 100% = twice the neutral-well signal; AID 602393; hit rate 2% among 350,000; in the data active means activation above about 40%;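 further: a rise in the Bmi1 reporter signal indicates esBAF inhibition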
MITF TRPM1 inh – inhibitors of MITF-driven TRPM1 promoter in melanoma cells; AID 488899; SK-MEL-5 TRPM1 promoter luciferase, 24 h; inhibition, % at 12.5 µM; hit rate 0.83% among 330,000;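 active means mean inhibition across replicates of 60% or more, whatever share of single replicates reaches that level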
MITF act – MITF TRPM1 promoter activation in melanoma cells; SK-MEL-5 TRPM1-promoter luciferase, 24 h; % of positive control, neutral wells = 0; activation, % at 12.5 µM; hit rate 0.75% among 300,000; AID 588334;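 active means mean activation of at least 80% with every replicate also reaching 80%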
Wnt bcat act – activates Wnt/beta-catenin signaling in a reporter cell assay; activator, plate reader; activation, % at 9.35 µM; hit rate 1.2% among 300,000; AID 743398; in the data active means activation above about 30%, passing the limit was not always enough
Statin myotox sup – protects C2C12 myotubes from simvastatin toxicity; ATP luminescence, 48 h; scaled: DMSO 0, geranylgeraniol control 100; rescue of ATP level, % at 7.49 µM; hit rate 0.78% among 330,000;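 active means mean ATP rescue above about 67%, or every replicate alone reaching that limit, limit read from the data, passing the limit was not always enough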;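 further: myotubes were challenged with 10 µM simvastatin during compound exposure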
Hits are given with their value; i = inactive; ? = inconclusive; nt = not tested or not shown; ! = not active in a repeat. This is a sample that favours compounds with a hit; in the whole collection about 4% have one here.

SMILES	LMP1 NFkB inh	esBAF inh	MITF TRPM1 inh	MITF act	Wnt bcat act	Statin myotox sup
Nc1c(-c2cccc([N+](=O)[O-])c2)nc2ccccn12	i	59	i	i	i	i
O=C(Nc1ccc(SC(F)F)cc1)c1ccc2c(=O)n3c(nc2c1)CCC3	i	87.0	i	i	i	i
Cc1ccc(S(=O)(=O)C=CS(=O)(=O)c2ccc(C)cc2)cc1	i	i	nt	nt	i	i
CN(C)c1ccc2nc3ccc(=[N+](C)C)cc-3sc2c1	i	nt	73	i	i	nt
COc1ccc(S(=O)(=O)N(C)C[C@H]2OCCCC[C@H](C)Oc3ccc(NC(=O)CCCN(C)C)cc3C(=O)N([C@H](C)CO)C[C@H]2C)cc1	nt	i	nt	nt	nt	nt
CCC(CCC(=O)Nc1ccn(-c2ccccc2)n1)C(=O)O (configuration not stated)	i	i	i	i	nt	121
CC(=O)c1ccc(OCC(=O)Nc2ccc3c(c2)OCO3)cc1	i	i	nt	nt	i	i
CN(C)CC/C=C1\c2ccccc2Sc2ccc(Cl)cc21	i	i	i	i	i	i
O=C(Nc1cccc(-c2nc3ccccc3s2)c1)c1cc(-n2cnnc2)ccc1Cl	i	82	i	i	nt	i
c1ccc(-c2cccc(-c3ccccc3)n2)cc1	i	44	i	i	i	i
O=C(CN1C(=O)C2C3C=CC(C3)C2C1=O)Nc1ccc2c(c1)OCCO2 (configuration not stated)	i	41	i	i	nt	i
CCC(CO)Nc1ccn2nc(-c3cccs3)cc2n1 (configuration not stated)	nt	55	nt	nt	i	i
C[C@H]1CN([C@@H](C)CO)C(=O)Cc2cc(NS(=O)(=O)c3ccc(Cl)cc3)ccc2O[C@H]1CN(C)CC1CCCCC1	nt	i	nt	nt	nt	i
C#CCNC(=O)C1=C[C@@H](c2ccccc2)C[C@@H](OCCCCO)O1	i	i	i	i	i	i
COc1ccccc1-c1c(C(F)(F)F)oc2cc(OC(=O)c3ccc([N+](=O)[O-])cc3)ccc2c1=O	i	67	i	i	i	nt
CCC(=O)N1[C@H](CO)[C@H](c2ccccc2)[C@H]1CN(C(C)C)S(C)(=O)=O	nt	i	nt	nt	nt	i
CCCCN(C)CCNC(=O)c1nn(-c2ccc(OC)cc2)c(=O)c2c1c1ccccc1n2C	i	i	i	i	i	i
CC1(C)CC(=O)c2sc(NC(=O)CN3C(=O)CCC3=O)nc2C1	i	i	i	i	i	i
CN(C)c1c([N+](=O)[O-])cc(N2C(=O)C=CC2=O)cc1[N+](=O)[O-]	i	i	63	i	nt	i
Cc1ccc(C(=O)N/N=C2\CCc3ccccc32)c(C)c1	i	nt	i	i	i	nt
Cc1ccc(C(=O)COC(=O)CN2C(=O)C3C4C=CC(C4)C3C2=O)cc1[N+](=O)[O-] (configuration not stated)	i	i	i	nt	nt	i
O=C(Nc1nc2ccccc2[nH]1)c1ccccc1O	i	nt	nt	?	42	nt
Cc1cc(=O)[nH]c2ccccc12	i	i	i	i	nt	i
CCOc1ccc2nc(NC(=O)C34CC5CC(CC(NC(C)=O)(C5)C3)C4)sc2c1	i	58	i	i	i	i
CC(C)(C)OC(=O)N1CCC(C(=O)Nc2ccc3c(c2)CCC3)CC1	i	74.5	i	?	i	i
SMILES	LMP1 NFkB inh	esBAF inh	MITF TRPM1 inh	MITF act	Wnt bcat act	Statin myotox sup
CC(C)(C)c1ccc(SCCc2ccccn2)cc1	i	nt	i	102	61	nt
O=C(O)CCC(=O)OCc1c(-c2ccccc2)ncc2ccccc12	i	i	i	i	i	i
CCN(CC)CC(O)COc1ccc2c(c1)c(C(C)=O)c(C)n2-c1ccccc1 (configuration not stated)	i	i	i	nt	nt	i
CCOc1ccc(NC(=O)CCC(=O)OC)cc1	i	i	i	i	nt	i
CCOC(=O)N1CCC(Nc2c(-c3ccc(C)c(C)c3)c(=O)c2=O)CC1	53	i	i	i	i	i
Cc1cccc2c3nc4ccccc4nc3n(C)c12	nt	41	i	i	i	i
O=C(CSc1ccccn1)Nc1ccc2c(c1)OCO2	nt	nt	nt	nt	i	nt
O=S(=O)(NCc1csc(-c2cccs2)n1)c1ccc(Cl)cc1	i	i	i	i	i	i
COc1cc(/C=N/NC(=O)Cn2nnc3ccccc32)ccc1O	i	nt	i	i	i	nt
Cc1cccc(C(=O)CC(=O)c2cc(Cl)ccc2O)c1	i	64	i	i	nt	i

Screening data: PubChem, Broad Institute
